Bioassay records deposited in PubChem by National Center for Advancing Translational Sciences (NCATS).
D1 antagonist = blocks dopamine activation of the human D1 receptor; P21728; HEK293 TREx D1 cells, calcium flux, dopamine EC80; hits give low values; activity change, negative = inhibition, % at 10 µM; hit rate 3.2% among 360,000; AID 504652; in the data active means activity change below about -30%
Target sequence (P21728 whole entry, looked up): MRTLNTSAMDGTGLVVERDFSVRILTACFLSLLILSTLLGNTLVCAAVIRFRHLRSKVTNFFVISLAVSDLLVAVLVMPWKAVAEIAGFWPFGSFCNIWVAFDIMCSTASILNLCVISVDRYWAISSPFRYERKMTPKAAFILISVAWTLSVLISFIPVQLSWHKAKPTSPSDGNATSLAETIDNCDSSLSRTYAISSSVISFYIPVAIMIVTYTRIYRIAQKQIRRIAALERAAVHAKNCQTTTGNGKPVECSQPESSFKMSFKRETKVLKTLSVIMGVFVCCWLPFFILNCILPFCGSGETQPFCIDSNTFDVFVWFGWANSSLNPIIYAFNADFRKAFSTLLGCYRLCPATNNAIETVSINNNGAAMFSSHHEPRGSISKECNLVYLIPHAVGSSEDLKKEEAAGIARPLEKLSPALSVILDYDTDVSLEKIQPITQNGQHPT
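Allosteric or orthosteric antagonism assessed as attenuation of the calcium response to EC80 dopamine, added 180 s after compound, in induced HEK293 Trex D1 cells loaded with no-wash calcium dye.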
D1 agonist = human D1 receptor agonism; activation, % at 2 µM; hit rate 1% among 360,000; HEK293 T-REx D1 cells, calcium flux, agonist mode; in the data active means activation above about 30%
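Inducible HEK293 T-REx D1 cells, force-coupled to calcium signalling, were plated at 4000 cells/well with tetracycline and held overnight at 30 C. After no-wash calcium dye loading, compound-evoked calcium rise over 180 s flagged agonists.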
D3 ag = D3 dopamine receptor (human) agonism. P35462. D3R DiscoveRx beta-arrestin cells, luminescence, 90 min. max activation, %. hit rate 0.58% among 410,000; in the data active means max activation above about 30%
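Agonist-mode cell screen: cells plated at 1500/well and incubated overnight at 37 °C, then exposed to library compounds for 90 min at 37 °C. Detection reagent was added for 30–60 min at room temperature, and luminescence was read.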
DRD3 antagonist = antagonists of human D3 dopamine receptor; D3R cells, DiscoveRx beta-arrestin luminescence, antagonist mode; hits give low values; hit rate 2.5% among 360,000; P35462; max response, negative = inhibition, %; in the data active means max response below about -50%; inconclusive means no clear call, values can overlap the other calls
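Cells expressing the human receptor were seeded at 1500 cells/well, incubated overnight at 37 degrees C in 5% CO2, then exposed to library compounds with dopamine controls for 90 minutes at 37 degrees C before luminescent detection.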
D1 PAM = enhances dopamine response at the human D1 receptor; potentiation, % at 10 µM; hit rate 0.036% among 360,000; HEK293 TREx D1 cells, calcium flux, dopamine EC20 potentiation; AID 504651; P21728; in the data active means potentiation above about 30%
Of the large screens only hits and unclear results are named; the others gave an inactive call; ! = a repeat was not active. Sampled rows, rich in hits. Any-hit rate of the full collection: about 6%.

CCOCCCNC(=S)N1CCN(c2nc(-c3ccc(F)cc3)cs2)CC1	D1 antagonist -31
Clc1ccc(-c2ccc(CN3CCCCC3)o2)cc1	DRD3 antagonist -106
CC(C)(C)C(=O)C(Cc1ccccc1)n1cncn1 (centres undefined)	DRD3 antagonist -54.9
CCOc1cc(C(=O)N(Cc2nc(-c3ccc(C)cc3)no2)C(C)C)cc(OCC)c1OCC	D1 antagonist -35.1 (no result: DRD3 antagonist)
Cc1ccc(C(=O)NC2CCN(CCCC(=O)c3ccc(F)cc3)CC2)cc1	D1 antagonist -38
O=C(O)c1ccc(/C=N/NC(=O)C(O)(c2ccccc2)c2ccccc2)cc1	D1 antagonist -32
COc1cccc(CNC(=O)c2ccc(C)c(NC3=NC4CS(=O)(=O)CC4S3)c2)c1 (centres undefined)	D1 antagonist -32
CC1Oc2cc3oc4c(O)c5c(cc4c(=O)c3c(O)c2C1(C)C)C=CC(C)(C)O5 (centres undefined)	D3 ag 44 (no result: D1 antagonist, D1 agonist, D1 PAM)
O=C(Nc1ccc2c(c1)OCO2)c1ccc[n+]([O-])c1	D1 antagonist -39
CC(C)c1ccc(S(=O)(=O)N2CCN(C(=O)c3ccncc3)CC2)cc1	D1 antagonist -31 (no result: D1 PAM)
OCCC1CN(Cc2ccncc2)CCN1C1CCCC1 (centres undefined)	D1 antagonist -35.9
Cc1cc2c(s1)c1cnn(Cc3ccc(-n4cncn4)cc3)c(=O)c1n2C	none (no result: D3 ag, DRD3 antagonist)
O=C1C(=O)N(c2cccc(Cl)c2)C(c2ccccc2[N+](=O)[O-])/C1=C(\O)c1ccccc1 (centres undefined)	D1 antagonist -51.0
CCN(C[C@H]1N[C@@](CC)(C(=O)OC)[C@H]2C(=O)N(Cc3ccccc3)C(=O)[C@@H]12)C(=O)c1ccc(C)cc1	D3 ag 55.2 (no result: D1 antagonist, D1 agonist, D1 PAM)
COc1ccc(NC2=C(C(C)=O)C(c3ccc(OC)c(OC)c3)C(C(C)=O)C(C)(O)C2)cc1 (centres undefined)	D1 antagonist -85.9
CC(=O)N1N=C(c2ccc(Cl)cc2)OC1c1ccc(C(C)C)cc1 (centres undefined)	none
O=C(Oc1cccc2cccnc12)c1cccc(N2C(=O)C3C4CCC(C4)C3C2=O)c1 (centres undefined)	DRD3 antagonist -87.6
CCOC(=O)N1CCC(N2C(=O)c3ccccc3C2Nc2ccccc2C)CC1 (centres undefined)	D1 antagonist -71
CCC(=O)NC(c1ccc(Cl)cc1Cl)c1ccc2cccnc2c1O (centres undefined)	none
O=[N+]([O-])c1ccc(OCC(O)CN2CCN(c3ccccc3F)CC2)cc1 (centres undefined)	D3 ag 59
Cc1cccc2cc(CN(Cc3nnnn3C3CCCCC3)C3CCCC3)c3nnnn3c12	DRD3 antagonist -64.8
O=C(NCCCN1CCN(c2ccccc2F)CC1)C1CCCN(S(=O)(=O)c2cnc[nH]2)C1 (centres undefined)	D1 antagonist -53.0, DRD3 antagonist -70.6
CCOC(=O)C1CCCN(S(=O)(=O)c2ccc3c(c2)N(C)C(=O)CC(=O)N3C)C1 (centres undefined)	D1 antagonist -44.7!
O=C(CCN1C(=O)COc2ccccc21)NCCN1CCOCC1	none
CC(=O)c1c(O)cc(O)cc1O	none (no result: D1 antagonist, D1 agonist, D1 PAM)
CCOC(=O)c1ccccc1NC1c2ccccc2C(=O)N1C1CCN(C(=O)OCC)CC1 (centres undefined)	none
CCOc1ccccc1CNC(=O)CCc1cn(Cc2ccc(Cl)cc2)c2ccccc12	none (no result: DRD3 antagonist)
O=C(Nc1ccc(-c2nc3ccccc3[nH]2)cc1)c1ccc(N2C(=O)CCC2=O)cc1	D1 antagonist -50
CCn1nc(C(=O)NNS(=O)(=O)c2ccc(C)cc2)c2ccccc2c1=O	none (no result: D1 antagonist, D1 agonist, D1 PAM)
CC(=O)Oc1ccccc1C(=O)C=Cc1cccc([N+](=O)[O-])c1	DRD3 antagonist -56 (no result: D1 antagonist, D1 agonist, D1 PAM)
COCCCNC(=O)c1cc2c(=O)oc3ccc(C)cc3c2s1	none (no result: DRD3 antagonist)
CCN(CC)C(=O)c1ccc(Cn2cc([N+](=O)[O-])cn2)o1	D1 antagonist -37
CCCCOC(=O)c1ccc(NS(=O)(=O)c2c(C)nc3scc(C)n3c2=O)cc1	D3 ag 36 (no result: DRD3 antagonist)
CC1CCN(C(=O)c2[nH]cnc2C(=O)NCc2ccccc2)CC1	none
CC1=CC(C)(C)N=C(Nc2ccc(C)cc2)S1	D1 antagonist -33, DRD3 antagonist -74
CCOC(=O)C1CCCN(Cc2ccc(O)c(OC)c2)C1 (centres undefined)	DRD3 antagonist inconclusive
Nc1c(C(=O)c2ccccc2)sc2nsc(SCCN3CCOCC3)c12	D1 antagonist -42, D1 agonist 194
O=c1[nH]c(=S)[nH]c2c1[C@H](C1CC1)O[C@H](CCc1ccccc1)C2	DRD3 antagonist -84.0 (no result: D1 antagonist, D1 agonist, D1 PAM)
OC(COCC1COc2ccccc2O1)CN1CCN(c2ccccc2F)CC1 (centres undefined)	DRD3 antagonist inconclusive
O=C(O)CCN1CCOCC1	D1 antagonist -67.2
CC(CCC(=O)NN)C1CCC2C3CCC4CC(O)CCC4(C)C3CCC12C (centres undefined)	none (no result: D1 antagonist, D1 agonist, D1 PAM)
CCN1CCN(CC(O)COCc2ccccc2)CC1 (centres undefined)	none
Clc1ccc(-c2nnc(Sc3nc4ccccc4o3)c3ccccc23)cc1	DRD3 antagonist inconclusive
CCOC(=O)[C@]12Cc3c(cc(OC)c(OC)c3OC)[C@H]1N(C1CCCCC1)C(=O)c1cc(OC)ccc12	none (no result: D1 antagonist, D1 agonist, D1 PAM)
CCOc1ccccc1NC(=O)Cn1c(=O)n(Cc2ccco2)c(=O)c2ccc(C(=O)NC3CCCC3)cc21	none (no result: DRD3 antagonist)
CN(C)Cc1cc(CCNC(=O)c2ccc(Cl)cc2)ccc1O	D1 antagonist -37.0, DRD3 antagonist inconclusive
O=C(O)C1OC(Oc2cc3oc(-c4ccccc4)cc(=O)c3c(O)c2O)C(O)C(O)C1O (centres undefined)	D3 ag 32
N#C/C(=C\c1ccc(Cl)cc1)c1nc2ccccc2[nH]1	none (no result: DRD3 antagonist)
CC1CCc2noc(NC(=O)c3ccccc3[N+](=O)[O-])c2C1 (centres undefined)	none (no result: DRD3 antagonist)
CC(=O)Nc1cccc(-c2ccnc3c2CC(C)(C(=O)Nc2ccc(C(C)C)cc2)O3)c1 (centres undefined)	none (no result: D1 antagonist, D1 agonist, D1 PAM)
CCOC(=O)c1c(/N=C/C2C(=O)CC(C)(C)CC2=O)sc2c1CCCC2	none
O=C1CCCC2=C1C(c1ccc(Cl)cc1)N1C(=O)CCSC1=N2 (centres undefined)	none
CCCc1cc(C(=O)Nc2cccc3ccccc23)n(C)n1	none
Cc1ccc(Cl)c(OCCCCN2CCC(C)CC2)c1	none (no result: D1 antagonist, D1 agonist, D1 PAM)
CC1CN(c2nc3ccccn3c(=O)c2C=O)CC(C)O1 (centres undefined)	D1 antagonist -34
COc1ccc(NC(=O)CC2C(=O)N(c3ccc(OC)cc3)C(=O)N2CCC2=CCCCC2)cc1 (centres undefined)	D1 antagonist -31 (no result: DRD3 antagonist)
CC(C)(C)c1cccc(Cn2nnc3ccccc32)c1O	D1 antagonist -43
OC1(c2ccc(Cl)c(C(F)(F)F)c2)CCN(CCCC(c2ccc(F)cc2)c2ccc(F)cc2)CC1	none (no result: D1 antagonist, D1 agonist, DRD3 antagonist, D1 PAM)
Cc1ccc(OCCCc2c(C)n[nH]c2C)cc1	none
O=C(Nc1cccc(-n2cnnn2)c1)c1ccccc1Br	none
O=C(CN1CCN(c2ccccn2)CC1)Nc1ccc(Oc2ccccc2)cc1	none (no result: D1 antagonist, D1 agonist, D1 PAM)
O=C(CC[C@H]1O[C@@H](n2ccc(=O)[nH]c2=O)[C@H](O)[C@@H]1O)N[C@H](Cc1ccccc1)C(=O)NCCCc1ccccc1	none (no result: D1 antagonist, D1 agonist, D1 PAM)
FC(F)(F)c1cc(CCN2CCNC[C@@H]2c2ccccc2)cc(C(F)(F)F)c1	none (no result: D1 antagonist, D1 agonist, D1 PAM)
COc1ccc(N2CCN(C(=O)C(=O)c3c[nH]c4ccccc34)CC2)cc1	none
CCN(CC)CC(=O)N1c2ccccc2Sc2ccc(Cl)cc21	DRD3 antagonist inconclusive
CCOc1ccc(NCc2cccn2-c2nnc(N3CCC(C(=O)NCCc4ccc(OCC)c(OCC)c4)CC3)s2)cc1	none (no result: DRD3 antagonist)
CCOC(=O)C1=C[C@@H](C(C)(C)C)N(S(=O)(=O)c2ccc(C)cc2)[C@H]1c1cccc2ccccc12	none (no result: D1 antagonist, D1 agonist, D1 PAM)
COCCCNCCCCOc1ccc(C)cc1[N+](=O)[O-]	DRD3 antagonist -70
COC(=O)c1c(C)cc(O)c(C=O)c1O	DRD3 antagonist -53 (no result: D1 antagonist, D1 agonist, D1 PAM)
